Results on 24 compounds are retold here after the supplement of paper PMC7765376.

In this assay the test system is PEO-1. The assay can be described thus: Excess HSA synergy score (sum over dose matrix of excess over highest single agent) (score (summed % response)); higher = less synergy / more antagonism (negative = synergy). Conditions: 72 h, read-out: viability/apoptosis luminescence (CellTiter-Glo or Caspase3-Glo / not stated per table).
[1] abbreviates: matrix design: 6x6, 5-fold dilutions (primary screen).
[2] abbreviates: matrix design: 10x10, 9-step dilutions (confirmatory).

Molecules are shown by their SMILES. Where a name gives a salt, the structure may show the parent alone. Whole data set: some 1,500 compounds, median “Excess HSA synergy score (sum over dose matrix of excess over highest single agent)” near 43, cut for the lowest 2% near -900. Only a selection was taken, and the lowest values are over-represented in it overall.

As to `CN1CC2c3ccccc3Oc3ccc(Cl)cc3C2C1` (stereo not drawn) [Asenapine maleate] + CC[C@H](NC(=O)[C@H](C)NC)C(=O)N1C[C@@H](O)C[C@H]1Cc1c(-c2[nH]c3cc(F)ccc3c2C[C@@H]2C[C@H](O)CN2C(=O)[C@H](CC)NC(=O)[C@H](C)NC)[nH]c2cc(F)ccc12 [Birinapant], the “Excess HSA synergy score” value under setting [1] is 164.
On the same count and under the same terms, next, `O=S(=O)(O)c1ccc2cc(N=Nc3cc(S(=O)(=O)O)c4cccnc4c3O)ccc2c1` + CC[C@H](NC(=O)[C@H](C)NC)C(=O)N1C[C@@H](O)C[C@H]1Cc1c(-c2[nH]c3cc(F)ccc3c2C[C@@H]2C[C@H](O)CN2C(=O)[C@H](CC)NC(=O)[C@H](C)NC)[nH]c2cc(F)ccc12 [Birinapant]: 130; `NC[C@H]1O[C@H](O[C@H]2[C@H](O)[C@@H](O[C@H]3O[C@H](CO)[C@@H](O)[C@H](N)[C@H]3O)[C@H](N)C[C@@H]2N)[C@H](O)[C@@H](O)[C@@H]1O` [Kanamycin] + CC[C@H](NC(=O)[C@H](C)NC)C(=O)N1C[C@@H](O)C[C@H]1Cc1c(-c2[nH]c3cc(F)ccc3c2C[C@@H]2C[C@H](O)CN2C(=O)[C@H](CC)NC(=O)[C@H](C)NC)[nH]c2cc(F)ccc12 [Birinapant]: -24.6; `CCc1cccc(CC)c1NC(=O)N1Cc2[nH]nc(NC(=O)c3ccc(N4CCN(C)CC4)cc3)c2C1` + CC[C@H](NC(=O)[C@H](C)NC)C(=O)N1C[C@@H](O)C[C@H]1Cc1c(-c2[nH]c3cc(F)ccc3c2C[C@@H]2C[C@H](O)CN2C(=O)[C@H](CC)NC(=O)[C@H](C)NC)[nH]c2cc(F)ccc12 [Birinapant]: -207.
For the compound `O=C(O)c1ccc(-c2cc3cccnc3c(-c3ccc4nonc4c3)n2)cc1` + CC[C@H](NC(=O)[C@H](C)NC)C(=O)N1C[C@@H](O)C[C@H]1Cc1c(-c2[nH]c3cc(F)ccc3c2C[C@@H]2C[C@H](O)CN2C(=O)[C@H](CC)NC(=O)[C@H](C)NC)[nH]c2cc(F)ccc12 [Birinapant], the “Excess HSA synergy score” value under setting [1] is -117.
Still for that read-out and setting: for `CCOC(=O)N1c2ccc(C(F)(F)F)cc2[C@@H](N(Cc2cc(C(F)(F)F)cc(C(F)(F)F)c2)C(=O)OC)C[C@H]1CC` [Torcetrapib] + CC[C@H](NC(=O)[C@H](C)NC)C(=O)N1C[C@@H](O)C[C@H]1Cc1c(-c2[nH]c3cc(F)ccc3c2C[C@@H]2C[C@H](O)CN2C(=O)[C@H](CC)NC(=O)[C@H](C)NC)[nH]c2cc(F)ccc12 [Birinapant] the value was -42.4; for `Nc1nc(=O)c2c([nH]1)NCC(CNc1ccc(C(=O)N[C@@H](CCC(=O)O)C(=O)O)cc1)N2C=O` (stereo partly drawn) [Calcium folinate] + CC[C@H](NC(=O)[C@H](C)NC)C(=O)N1C[C@@H](O)C[C@H]1Cc1c(-c2[nH]c3cc(F)ccc3c2C[C@@H]2C[C@H](O)CN2C(=O)[C@H](CC)NC(=O)[C@H](C)NC)[nH]c2cc(F)ccc12 [Birinapant], 148.
For `CN1CCCC(n2nc(Cc3ccc(Cl)cc3)c3ccccc3c2=O)CC1` (stereo not drawn) [Azelastine hydrochloride] + CC[C@H](NC(=O)[C@H](C)NC)C(=O)N1C[C@@H](O)C[C@H]1Cc1c(-c2[nH]c3cc(F)ccc3c2C[C@@H]2C[C@H](O)CN2C(=O)[C@H](CC)NC(=O)[C@H](C)NC)[nH]c2cc(F)ccc12 [Birinapant], the “Excess HSA synergy score” value under setting [1] is -156.
The same measure, in the same setting: next, `CN(C)/[N+]([O-])=N/Oc1cc(ON[N+](=O)N2CCN(C(=O)c3cc(Cc4n[nH]c(=O)c5ccccc45)ccc3F)CC2)c([N+](=O)[O-])cc1[N+](=O)[O-]` + CC[C@H](NC(=O)[C@H](C)NC)C(=O)N1C[C@@H](O)C[C@H]1Cc1c(-c2[nH]c3cc(F)ccc3c2C[C@@H]2C[C@H](O)CN2C(=O)[C@H](CC)NC(=O)[C@H](C)NC)[nH]c2cc(F)ccc12 [Birinapant]: 162.
Regarding `O=C(c1cc(Cc2n[nH]c(=O)c3ccccc23)ccc1F)N1CCN(C(=O)C2CC2)CC1` [Olaparib] + CC[C@H](NC(=O)[C@H](C)NC)C(=O)N1C[C@@H](O)C[C@H]1Cc1c(-c2[nH]c3cc(F)ccc3c2C[C@@H]2C[C@H](O)CN2C(=O)[C@H](CC)NC(=O)[C@H](C)NC)[nH]c2cc(F)ccc12 [Birinapant], the “Excess HSA synergy score” value was -98.9 under setting [1] and -1730 under setting [2].
With `CN1C(=O)C[C@@H](C(=O)N[C@@H](Cc2c[nH]cn2)C(=O)N2CCC[C@H]2C(N)=O)NC1=O` [Taltirelin] + CC[C@H](NC(=O)[C@H](C)NC)C(=O)N1C[C@@H](O)C[C@H]1Cc1c(-c2[nH]c3cc(F)ccc3c2C[C@@H]2C[C@H](O)CN2C(=O)[C@H](CC)NC(=O)[C@H](C)NC)[nH]c2cc(F)ccc12 [Birinapant], under setting [1], the “Excess HSA synergy score” value came to 10.4.
On to `C/C(=N\NC(=S)N1CCC1)c1ccccn1` + CC[C@H](NC(=O)[C@H](C)NC)C(=O)N1C[C@@H](O)C[C@H]1Cc1c(-c2[nH]c3cc(F)ccc3c2C[C@@H]2C[C@H](O)CN2C(=O)[C@H](CC)NC(=O)[C@H](C)NC)[nH]c2cc(F)ccc12 [Birinapant], for which the “Excess HSA synergy score” value under setting [1] was -323 and the “Excess HSA synergy score” value under setting [2] was -1630.
On to `Cc1n[nH]c(C)c1Cc1sc2c(c1C(=O)N1C[C@H](O)CO1)c(=O)n(C)c(=O)n2CC(C)C` + CC[C@H](NC(=O)[C@H](C)NC)C(=O)N1C[C@@H](O)C[C@H]1Cc1c(-c2[nH]c3cc(F)ccc3c2C[C@@H]2C[C@H](O)CN2C(=O)[C@H](CC)NC(=O)[C@H](C)NC)[nH]c2cc(F)ccc12 [Birinapant], for which the “Excess HSA synergy score” value under setting [1] came out at 60.3.
For the compound `COc1ccc(S(=O)(=O)N(C(C)=O)c2ccccc2/C=C/c2cc[n+]([O-])cc2)cc1` + CC[C@H](NC(=O)[C@H](C)NC)C(=O)N1C[C@@H](O)C[C@H]1Cc1c(-c2[nH]c3cc(F)ccc3c2C[C@@H]2C[C@H](O)CN2C(=O)[C@H](CC)NC(=O)[C@H](C)NC)[nH]c2cc(F)ccc12 [Birinapant], under setting [1], the “Excess HSA synergy score” value is -72.6.
Same read-out and setting: next, `CN(C)c1nc(Cc2ccc(NC(=O)c3ccc4ccccc4c3)cc2)nc(Cl)c1CC(=O)O` + CC[C@H](NC(=O)[C@H](C)NC)C(=O)N1C[C@@H](O)C[C@H]1Cc1c(-c2[nH]c3cc(F)ccc3c2C[C@@H]2C[C@H](O)CN2C(=O)[C@H](CC)NC(=O)[C@H](C)NC)[nH]c2cc(F)ccc12 [Birinapant]: 169; `N=C(NCCCCCCNC(=N)NC(=N)Nc1ccc(Cl)cc1)NC(=N)Nc1ccc(Cl)cc1` [Chlorhexidine] + CC[C@H](NC(=O)[C@H](C)NC)C(=O)N1C[C@@H](O)C[C@H]1Cc1c(-c2[nH]c3cc(F)ccc3c2C[C@@H]2C[C@H](O)CN2C(=O)[C@H](CC)NC(=O)[C@H](C)NC)[nH]c2cc(F)ccc12 [Birinapant]: -4.24.
In the case of `N#CN=C(NCCCCCCOc1ccc(Cl)cc1)Nc1ccncc1` + CC[C@H](NC(=O)[C@H](C)NC)C(=O)N1C[C@@H](O)C[C@H]1Cc1c(-c2[nH]c3cc(F)ccc3c2C[C@@H]2C[C@H](O)CN2C(=O)[C@H](CC)NC(=O)[C@H](C)NC)[nH]c2cc(F)ccc12 [Birinapant], the “Excess HSA synergy score” value under setting [1] is -214 and the “Excess HSA synergy score” value under setting [2] is -1410.
`CC(C)C[C@@H](C=O)NC(=O)[C@H](CC(C)C)NC(=O)[C@H](CC(C)C)NC(=O)OCc1ccccc1` + CC[C@H](NC(=O)[C@H](C)NC)C(=O)N1C[C@@H](O)C[C@H]1Cc1c(-c2[nH]c3cc(F)ccc3c2C[C@@H]2C[C@H](O)CN2C(=O)[C@H](CC)NC(=O)[C@H](C)NC)[nH]c2cc(F)ccc12 [Birinapant]: the “Excess HSA synergy score” value under setting [1] was found to be 36.9.
Same read-out and setting: next, `O=C(NC1CC1)c1cccc(-c2ccc3c(NC(=O)C4CC4)n[nH]c3c2)c1` + CC[C@H](NC(=O)[C@H](C)NC)C(=O)N1C[C@@H](O)C[C@H]1Cc1c(-c2[nH]c3cc(F)ccc3c2C[C@@H]2C[C@H](O)CN2C(=O)[C@H](CC)NC(=O)[C@H](C)NC)[nH]c2cc(F)ccc12 [Birinapant]: 81.8.
Regarding `N#Cc1ccc(COC[C@H]2O[C@@H](n3c(NCc4ccc(Cl)c(Cl)c4)nc4c(N)ncnc43)[C@H](O)[C@@H]2O)cc1` + CC[C@H](NC(=O)[C@H](C)NC)C(=O)N1C[C@@H](O)C[C@H]1Cc1c(-c2[nH]c3cc(F)ccc3c2C[C@@H]2C[C@H](O)CN2C(=O)[C@H](CC)NC(=O)[C@H](C)NC)[nH]c2cc(F)ccc12 [Birinapant], the “Excess HSA synergy score” value under setting [1] is -237.
With `COc1ccc(-c2ccc3c(N4CCOCC4)nc(N4C[C@@H](C)O[C@@H](C)C4)nc3n2)cc1CO` + CC[C@H](NC(=O)[C@H](C)NC)C(=O)N1C[C@@H](O)C[C@H]1Cc1c(-c2[nH]c3cc(F)ccc3c2C[C@@H]2C[C@H](O)CN2C(=O)[C@H](CC)NC(=O)[C@H](C)NC)[nH]c2cc(F)ccc12 [Birinapant], the “Excess HSA synergy score” value under setting [1] is -161.
Still for that read-out and setting: next, `CC(C)(O)c1cc2nc(-c3cnc(N)nc3)nc(N3CCOCC3)c2s1` + CC[C@H](NC(=O)[C@H](C)NC)C(=O)N1C[C@@H](O)C[C@H]1Cc1c(-c2[nH]c3cc(F)ccc3c2C[C@@H]2C[C@H](O)CN2C(=O)[C@H](CC)NC(=O)[C@H](C)NC)[nH]c2cc(F)ccc12 [Birinapant]: 72.3.
On to `Cc1nc(N)ncc1-c1nc(N2CCOCC2)c2sc(C(C)(C)O)cc2n1` + CC[C@H](NC(=O)[C@H](C)NC)C(=O)N1C[C@@H](O)C[C@H]1Cc1c(-c2[nH]c3cc(F)ccc3c2C[C@@H]2C[C@H](O)CN2C(=O)[C@H](CC)NC(=O)[C@H](C)NC)[nH]c2cc(F)ccc12 [Birinapant], for which the “Excess HSA synergy score” value under setting [1] is -47.1.
In the case of `COc1ccc(-c2nc(N3CCOCC3)c3sc(CN(C)c4ncc(C(=O)NO)cn4)cc3n2)cn1` + CC[C@H](NC(=O)[C@H](C)NC)C(=O)N1C[C@@H](O)C[C@H]1Cc1c(-c2[nH]c3cc(F)ccc3c2C[C@@H]2C[C@H](O)CN2C(=O)[C@H](CC)NC(=O)[C@H](C)NC)[nH]c2cc(F)ccc12 [Birinapant], the “Excess HSA synergy score” value runs as follows: under setting [1], -204; under setting [2], -1340.
